Data as given in the supplement of paper PMC11732987, “Enantioselective OTUD7B fragment discovery through chemoproteomics screening and high-throughput optimisation” (Communications Chemistry, 2025).

Assays:
Assay in all cases: log2 ratio of Biotin-Ahx-Ub-VS probe labelling (fragment/DMSO); higher = less target engagement (more negative = stronger competition), active = hit call of the paper (q ≤ 0.05, log2 ratio ≤ -1)
Conditions in all cases: compound concentration: 200 uM; treatment time: 3 h
USP34 = USP34 (UniProt Q70CQ2)
Chain of USP34 (Q70CQ2 whole entry, the tested form may be a part): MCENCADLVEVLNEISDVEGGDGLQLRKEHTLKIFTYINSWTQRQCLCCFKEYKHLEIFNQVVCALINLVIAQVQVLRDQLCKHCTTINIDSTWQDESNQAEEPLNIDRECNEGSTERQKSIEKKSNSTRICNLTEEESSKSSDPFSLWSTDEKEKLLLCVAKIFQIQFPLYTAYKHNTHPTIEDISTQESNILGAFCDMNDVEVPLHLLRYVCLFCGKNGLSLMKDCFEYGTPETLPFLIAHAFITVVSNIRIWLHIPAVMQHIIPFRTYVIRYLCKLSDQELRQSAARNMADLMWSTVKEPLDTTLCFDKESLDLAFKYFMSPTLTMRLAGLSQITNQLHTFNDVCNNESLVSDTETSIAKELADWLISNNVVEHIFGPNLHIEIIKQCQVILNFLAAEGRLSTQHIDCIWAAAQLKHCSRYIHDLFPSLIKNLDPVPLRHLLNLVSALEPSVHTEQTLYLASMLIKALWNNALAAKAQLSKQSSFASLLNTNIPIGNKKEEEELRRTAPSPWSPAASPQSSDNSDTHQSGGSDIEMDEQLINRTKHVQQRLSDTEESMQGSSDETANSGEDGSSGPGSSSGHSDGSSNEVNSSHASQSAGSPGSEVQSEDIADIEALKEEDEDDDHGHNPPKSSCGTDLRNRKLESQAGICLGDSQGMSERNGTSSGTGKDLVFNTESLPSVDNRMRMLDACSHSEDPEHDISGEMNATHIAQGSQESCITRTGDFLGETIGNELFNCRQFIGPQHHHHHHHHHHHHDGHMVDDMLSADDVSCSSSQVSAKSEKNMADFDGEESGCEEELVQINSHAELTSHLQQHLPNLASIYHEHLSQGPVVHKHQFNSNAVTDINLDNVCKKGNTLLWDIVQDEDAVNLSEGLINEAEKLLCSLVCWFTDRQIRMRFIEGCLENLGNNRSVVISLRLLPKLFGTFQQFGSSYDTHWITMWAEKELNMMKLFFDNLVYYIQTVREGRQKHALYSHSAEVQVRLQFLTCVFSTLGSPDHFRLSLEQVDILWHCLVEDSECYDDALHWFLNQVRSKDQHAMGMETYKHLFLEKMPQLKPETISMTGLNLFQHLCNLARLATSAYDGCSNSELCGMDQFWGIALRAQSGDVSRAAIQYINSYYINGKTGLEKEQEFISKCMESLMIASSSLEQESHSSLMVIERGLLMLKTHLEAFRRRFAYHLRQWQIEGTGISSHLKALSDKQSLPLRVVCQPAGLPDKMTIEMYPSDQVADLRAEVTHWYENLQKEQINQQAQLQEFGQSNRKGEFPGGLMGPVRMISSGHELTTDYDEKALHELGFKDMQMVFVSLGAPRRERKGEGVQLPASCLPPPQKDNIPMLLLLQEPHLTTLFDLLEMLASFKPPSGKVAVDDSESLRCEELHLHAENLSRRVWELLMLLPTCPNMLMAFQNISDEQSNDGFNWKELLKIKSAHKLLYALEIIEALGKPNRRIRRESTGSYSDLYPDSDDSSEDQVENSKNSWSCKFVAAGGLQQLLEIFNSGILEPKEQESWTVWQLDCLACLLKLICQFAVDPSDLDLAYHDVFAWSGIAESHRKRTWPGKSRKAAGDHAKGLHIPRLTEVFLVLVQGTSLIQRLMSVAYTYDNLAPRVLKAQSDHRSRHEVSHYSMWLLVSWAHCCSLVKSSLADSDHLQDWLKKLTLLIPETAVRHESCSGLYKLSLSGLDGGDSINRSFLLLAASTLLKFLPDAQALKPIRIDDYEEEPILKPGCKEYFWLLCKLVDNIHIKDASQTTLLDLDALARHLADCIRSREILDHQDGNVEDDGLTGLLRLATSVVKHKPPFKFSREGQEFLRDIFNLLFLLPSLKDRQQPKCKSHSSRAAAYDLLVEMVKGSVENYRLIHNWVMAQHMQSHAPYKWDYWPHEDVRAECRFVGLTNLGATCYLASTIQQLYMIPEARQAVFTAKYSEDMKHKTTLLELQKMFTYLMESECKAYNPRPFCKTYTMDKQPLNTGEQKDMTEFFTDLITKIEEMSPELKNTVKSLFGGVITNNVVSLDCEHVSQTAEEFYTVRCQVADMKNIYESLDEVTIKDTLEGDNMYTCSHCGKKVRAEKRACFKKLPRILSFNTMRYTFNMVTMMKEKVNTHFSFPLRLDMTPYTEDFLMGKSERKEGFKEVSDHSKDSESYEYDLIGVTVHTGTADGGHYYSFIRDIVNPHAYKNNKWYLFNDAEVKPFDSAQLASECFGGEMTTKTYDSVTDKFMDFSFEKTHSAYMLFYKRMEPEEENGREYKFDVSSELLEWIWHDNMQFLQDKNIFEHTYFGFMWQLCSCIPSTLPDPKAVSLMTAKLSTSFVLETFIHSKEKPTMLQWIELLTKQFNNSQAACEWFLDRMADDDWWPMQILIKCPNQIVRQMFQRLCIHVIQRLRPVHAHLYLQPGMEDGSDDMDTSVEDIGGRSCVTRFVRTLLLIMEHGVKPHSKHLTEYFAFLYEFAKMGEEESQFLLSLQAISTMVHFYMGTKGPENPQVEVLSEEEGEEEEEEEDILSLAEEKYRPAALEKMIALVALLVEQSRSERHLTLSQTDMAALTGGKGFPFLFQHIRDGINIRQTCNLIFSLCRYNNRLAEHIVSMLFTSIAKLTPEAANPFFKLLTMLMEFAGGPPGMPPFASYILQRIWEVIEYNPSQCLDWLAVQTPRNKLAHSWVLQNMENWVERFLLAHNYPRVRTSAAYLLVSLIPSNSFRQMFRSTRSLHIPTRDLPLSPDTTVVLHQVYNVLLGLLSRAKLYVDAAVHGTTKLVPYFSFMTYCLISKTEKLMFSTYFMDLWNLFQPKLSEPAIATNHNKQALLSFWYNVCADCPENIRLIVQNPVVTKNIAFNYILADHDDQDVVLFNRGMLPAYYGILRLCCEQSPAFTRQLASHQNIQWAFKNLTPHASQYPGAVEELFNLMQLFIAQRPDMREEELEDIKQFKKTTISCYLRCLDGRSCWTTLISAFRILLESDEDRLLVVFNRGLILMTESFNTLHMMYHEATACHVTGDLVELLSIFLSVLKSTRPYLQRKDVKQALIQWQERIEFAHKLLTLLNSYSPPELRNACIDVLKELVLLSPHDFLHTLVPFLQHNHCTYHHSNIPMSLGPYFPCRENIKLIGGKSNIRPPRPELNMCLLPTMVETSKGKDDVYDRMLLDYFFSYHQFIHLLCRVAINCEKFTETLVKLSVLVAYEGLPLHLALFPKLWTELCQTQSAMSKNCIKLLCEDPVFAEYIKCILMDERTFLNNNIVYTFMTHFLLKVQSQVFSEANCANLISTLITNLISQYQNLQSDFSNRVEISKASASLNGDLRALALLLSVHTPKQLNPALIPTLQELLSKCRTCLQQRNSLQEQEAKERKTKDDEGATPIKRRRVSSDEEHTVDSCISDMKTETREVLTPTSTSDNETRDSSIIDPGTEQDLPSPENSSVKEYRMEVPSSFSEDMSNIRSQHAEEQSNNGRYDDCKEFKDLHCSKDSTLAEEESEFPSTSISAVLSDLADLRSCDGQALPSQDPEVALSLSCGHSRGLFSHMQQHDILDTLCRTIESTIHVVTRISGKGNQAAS
How it was run: (§1)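 The table lists average log2 ratios of fragment over vehicle, from an unpaired t-test on global-median-normalised Spectronaut label-free quantities. Proteins with ≥2 unique peptides were used. Samples were HEK293T lysate (495 µg) treated in triplicate with fragment at 200 µM or vehicle for 3 h, then with Biotin-Ahx-Ub-VS (0.5 µM final) for 1 h, with labelled DUBs NeutrAvidin-enriched and run by diaPASEF LC-MS/MS.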

USP36 = biological target: T1, USP36 (UniProt Q9P275)
T1 sequence (whole entry): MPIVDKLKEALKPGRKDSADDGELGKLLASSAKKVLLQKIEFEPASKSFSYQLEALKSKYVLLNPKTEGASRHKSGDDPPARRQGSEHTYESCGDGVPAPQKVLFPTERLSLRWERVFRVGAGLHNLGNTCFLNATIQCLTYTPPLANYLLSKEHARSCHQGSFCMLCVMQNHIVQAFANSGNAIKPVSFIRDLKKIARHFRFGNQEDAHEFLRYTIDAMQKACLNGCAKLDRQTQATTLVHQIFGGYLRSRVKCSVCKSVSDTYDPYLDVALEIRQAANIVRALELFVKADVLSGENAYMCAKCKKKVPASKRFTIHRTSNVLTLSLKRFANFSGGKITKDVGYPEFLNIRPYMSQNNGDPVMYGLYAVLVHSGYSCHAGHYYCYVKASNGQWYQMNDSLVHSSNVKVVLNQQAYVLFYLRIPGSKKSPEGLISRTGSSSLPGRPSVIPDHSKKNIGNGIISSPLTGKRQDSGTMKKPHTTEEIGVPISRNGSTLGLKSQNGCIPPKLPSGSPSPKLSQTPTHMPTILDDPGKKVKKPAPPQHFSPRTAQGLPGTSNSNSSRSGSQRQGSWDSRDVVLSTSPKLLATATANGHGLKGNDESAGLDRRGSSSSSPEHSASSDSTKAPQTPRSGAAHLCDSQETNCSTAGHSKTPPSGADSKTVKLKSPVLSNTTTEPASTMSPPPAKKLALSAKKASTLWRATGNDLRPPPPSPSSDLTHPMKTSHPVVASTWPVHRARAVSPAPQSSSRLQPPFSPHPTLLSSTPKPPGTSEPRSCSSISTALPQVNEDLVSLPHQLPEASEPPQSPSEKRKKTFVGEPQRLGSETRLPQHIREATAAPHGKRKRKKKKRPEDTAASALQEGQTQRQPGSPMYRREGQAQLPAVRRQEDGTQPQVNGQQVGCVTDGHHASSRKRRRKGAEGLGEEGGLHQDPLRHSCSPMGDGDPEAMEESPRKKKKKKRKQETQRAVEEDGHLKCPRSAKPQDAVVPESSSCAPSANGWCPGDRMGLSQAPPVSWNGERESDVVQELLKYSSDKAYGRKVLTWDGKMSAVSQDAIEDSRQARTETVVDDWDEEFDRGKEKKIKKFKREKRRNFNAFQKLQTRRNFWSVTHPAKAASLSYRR
How it was run: as §1

USP38 = biological target: T2, USP38 (UniProt Q8NB14)
T2 sequence (whole entry): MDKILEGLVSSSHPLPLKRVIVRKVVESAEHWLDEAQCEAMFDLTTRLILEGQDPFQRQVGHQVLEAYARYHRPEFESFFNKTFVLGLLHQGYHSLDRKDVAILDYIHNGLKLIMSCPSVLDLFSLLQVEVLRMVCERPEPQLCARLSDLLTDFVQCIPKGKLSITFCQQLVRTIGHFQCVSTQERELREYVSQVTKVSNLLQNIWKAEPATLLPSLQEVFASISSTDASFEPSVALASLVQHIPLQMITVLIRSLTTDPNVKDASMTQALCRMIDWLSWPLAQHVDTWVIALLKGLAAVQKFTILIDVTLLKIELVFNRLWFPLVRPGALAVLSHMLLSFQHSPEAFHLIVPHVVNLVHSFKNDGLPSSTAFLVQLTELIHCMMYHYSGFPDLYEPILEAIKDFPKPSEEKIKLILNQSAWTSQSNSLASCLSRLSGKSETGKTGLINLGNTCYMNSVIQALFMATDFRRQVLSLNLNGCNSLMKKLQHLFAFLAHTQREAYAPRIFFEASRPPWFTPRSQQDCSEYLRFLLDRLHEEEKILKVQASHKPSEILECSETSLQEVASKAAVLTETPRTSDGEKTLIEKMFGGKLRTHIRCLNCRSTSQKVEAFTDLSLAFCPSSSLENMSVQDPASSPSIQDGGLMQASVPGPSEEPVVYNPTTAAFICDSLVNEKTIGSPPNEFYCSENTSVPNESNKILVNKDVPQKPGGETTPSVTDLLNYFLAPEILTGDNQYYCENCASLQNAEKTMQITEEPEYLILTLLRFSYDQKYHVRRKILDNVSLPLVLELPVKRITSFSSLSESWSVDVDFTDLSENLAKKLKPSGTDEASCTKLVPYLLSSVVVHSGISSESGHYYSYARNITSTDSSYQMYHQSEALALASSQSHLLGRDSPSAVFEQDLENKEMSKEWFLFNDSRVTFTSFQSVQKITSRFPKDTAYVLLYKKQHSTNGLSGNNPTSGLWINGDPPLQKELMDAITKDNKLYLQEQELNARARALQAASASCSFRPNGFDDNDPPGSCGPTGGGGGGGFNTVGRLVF
How it was run: as §1

USP39 = biological target: T3, USP39 (UniProt Q53GS9)
T3 sequence (whole entry): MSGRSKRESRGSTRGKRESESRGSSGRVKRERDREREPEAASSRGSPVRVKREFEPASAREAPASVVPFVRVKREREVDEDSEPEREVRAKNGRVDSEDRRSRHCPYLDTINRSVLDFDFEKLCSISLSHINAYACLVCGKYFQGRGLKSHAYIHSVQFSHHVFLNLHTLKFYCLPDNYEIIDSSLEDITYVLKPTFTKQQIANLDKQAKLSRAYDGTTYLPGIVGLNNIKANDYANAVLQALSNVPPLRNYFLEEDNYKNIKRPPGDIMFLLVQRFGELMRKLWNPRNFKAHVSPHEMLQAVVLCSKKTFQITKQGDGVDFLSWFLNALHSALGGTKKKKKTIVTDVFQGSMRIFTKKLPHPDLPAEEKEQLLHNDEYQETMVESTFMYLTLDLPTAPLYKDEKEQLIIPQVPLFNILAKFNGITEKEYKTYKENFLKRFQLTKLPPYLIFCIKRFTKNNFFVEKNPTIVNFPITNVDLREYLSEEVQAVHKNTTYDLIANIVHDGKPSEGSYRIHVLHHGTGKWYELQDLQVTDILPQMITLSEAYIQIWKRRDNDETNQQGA
How it was run: as §1

USP4 = biological target: T4, USP4 (UniProt Q13107)
T4 sequence (whole entry): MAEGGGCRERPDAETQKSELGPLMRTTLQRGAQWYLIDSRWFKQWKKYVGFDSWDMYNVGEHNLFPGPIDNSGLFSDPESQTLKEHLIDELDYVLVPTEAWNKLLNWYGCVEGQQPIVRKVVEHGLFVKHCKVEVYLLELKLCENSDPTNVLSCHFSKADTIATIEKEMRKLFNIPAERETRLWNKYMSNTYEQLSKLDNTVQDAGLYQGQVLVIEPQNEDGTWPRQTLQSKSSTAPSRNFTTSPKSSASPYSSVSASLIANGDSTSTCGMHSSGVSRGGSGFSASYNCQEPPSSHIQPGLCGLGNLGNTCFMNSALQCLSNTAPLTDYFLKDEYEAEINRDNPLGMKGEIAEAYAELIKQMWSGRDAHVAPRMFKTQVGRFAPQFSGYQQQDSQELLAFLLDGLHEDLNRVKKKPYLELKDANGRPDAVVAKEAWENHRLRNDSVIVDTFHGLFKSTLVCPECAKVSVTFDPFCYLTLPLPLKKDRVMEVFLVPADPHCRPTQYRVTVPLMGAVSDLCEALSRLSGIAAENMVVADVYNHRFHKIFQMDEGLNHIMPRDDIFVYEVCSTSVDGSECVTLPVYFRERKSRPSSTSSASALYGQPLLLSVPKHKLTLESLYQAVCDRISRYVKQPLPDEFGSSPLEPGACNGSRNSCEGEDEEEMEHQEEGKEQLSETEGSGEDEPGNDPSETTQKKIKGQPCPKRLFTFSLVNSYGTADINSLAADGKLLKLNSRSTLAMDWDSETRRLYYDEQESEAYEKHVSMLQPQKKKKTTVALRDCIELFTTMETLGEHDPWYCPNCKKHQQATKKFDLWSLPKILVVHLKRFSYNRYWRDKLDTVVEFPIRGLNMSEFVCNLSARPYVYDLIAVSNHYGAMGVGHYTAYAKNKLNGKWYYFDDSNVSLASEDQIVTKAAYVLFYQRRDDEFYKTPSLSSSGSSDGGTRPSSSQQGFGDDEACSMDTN
How it was run: as §1

Measured: log2 ratio of Biotin-Ahx-Ub-VS probe labelling

Cc1cccc2nc(CCNC(=O)CCl)cn12.Cl
inactive: USP34 -0.19 | USP36 -0.179 | USP38 -0.0583 | USP39 0.203 | USP4 -0.184
